# Measurements from the supplement of paper PMC9135407.
# Several values for one entry are separate records, joined by “and”; a condition that tells them apart may be missing. Identical values can stand only once. Counter-ions that a name gives are not always drawn. Out of some 5,800 compounds screened, about 620 (11%) showed activity. This excerpt belongs to a sample that is enriched for actives. A number with no mark means an inactive call.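 How the source made its calls: active = score above a cut-off or among the top three wells of a plate; in these data no inactive exceeds 0.85.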
# System: primary human hepatic stellate cells (donor 1)
# Experiment: scaled lipid accumulation score (0 = DMSO-like, 1 = nortriptyline-like); higher = stronger HSC inactivation (lipid re-accumulation), active = hit call of the paper
# Details: 48 h
# [1] = library stock concentration: 1 mM
# [2] = library stock concentration: 10 mM
# [3] = library stock concentration: 3.33 mM
# [4] = library stock concentration: 80 uM
# [5] = library stock concentration: 400 uM
# [6] = library stock concentration: 2 mM
# [7] = library stock concentration: 100 uM
smiles,measurement,setting,value
CCCCC/C=C\C/C=C\C/C=C\C/C=C\CCCC(=O)NC[C@@H](C)O [R-2 Methanandamide],scaled lipid accumulation score,[1],≤ 0
COC[C@@H]([C@H](O)[C@H](O)C(=O)NCC[C@H](C)c1nc(/C=C/C[C@@H]2O[C@]3(C[C@@H](O)[C@@H]2C)O[C@H]([C@H](C[C@H](O)[C@H](C)[C@H](O)[C@H](C)/C=C(C)/C(C)=C/C=C/C(C)=C\C#N)OC)[C@H](OP(=O)(O)O)C3(C)C)co1)N(C)C [Calyculin A],scaled lipid accumulation score,library stock concentration: 500 uM,0.228
C=C1[C@@H](C)[C@H]2[C@H](Cc3ccccc3)NC(=O)[C@]23OC(=O)/C=C/[C@H](O)CCC[C@@H](C)C/C=C/[C@H]3[C@@H]1O [Cytochalasin B],scaled lipid accumulation score,library stock concentration: 10.4 mM,0.806
C=C1[C@@H](C)[C@H]2[C@H](Cc3ccccc3)NC(=O)C23[C@H](OC(C)=O)/C=C/[C@](C)(O)C(=O)[C@@H](C)C/C=C/[C@H]3[C@@H]1O (stereo partly specified) [Cytochalasin D],scaled lipid accumulation score,library stock concentration: 9.9 mM,0.918 (active)
CC[C@@H](C)C(=O)O[C@H]1[C@H](O)[C@H]2[C@@H](CN3C[C@@H](C)CC[C@H]3[C@@]2(C)O)[C@@H]2C[C@]34O[C@]5(O)[C@@H](OC(=O)[C@](C)(O)[C@@H](C)O)CC[C@@]3(C)[C@@H]5[C@@H](OC(C)=O)[C@@H](OC(C)=O)[C@H]4[C@@]21O (stereo in doubt) [Protoveratrine b],scaled lipid accumulation score,[2],≤ 0
"COc1ccc2c(c1OC)CN1CCc3cc4c(cc3C1C2)OCO4 (stereo unspecified) [(d,l)-Tetrahydroberberine]",scaled lipid accumulation score,,≤ 0
COc1ccc2c(c[n+](C)c3c4cc5c(cc4ccc23)OCO5)c1OC [Chelerythrine Chloride],scaled lipid accumulation score,[3],0.656
COc1ccc2c(c[n+](C)c3c4cc5c(cc4ccc23)OCO5)c1OC [Chelerythrine chloride],scaled lipid accumulation score,[4],≤ -0.016
same,scaled lipid accumulation score,[5],≤ -0.016
same,scaled lipid accumulation score,[2],0.308 and 0.167
COc1ccc2c(c[n+](C)c3c4cc5c(cc4ccc23)OCO5)c1OC.Cl [Chelerythrine chloride],scaled lipid accumulation score,[6],1.1 (active)
CCCCC/C=C\C/C=C\C/C=C\C/C=C\CCC(C)C(=O)NCCF (stereo unspecified),scaled lipid accumulation score,[1],0.05
C/C=C1/C[N+]2(C)CCC34C(=C(C=O)[C@H]1C[C@@H]32)Nc1ccccc14 (stereo partly specified) [Fluorocurarine chloride],scaled lipid accumulation score,,≤ 0
CC(C)C1CNC(C(=O)O)C1CC(=O)O (stereo unspecified) [Dihydrokainic acid],scaled lipid accumulation score,[2],0.08
CCCCC/C=C\C[C@@H](/C=C/C=C\C/C=C\CCCC(=O)O)OO,scaled lipid accumulation score,[7],≤ -0.021
CN1C2CCC1CC(OC(=O)c1cc(Cl)cc(Cl)c1)C2 (stereo unspecified),scaled lipid accumulation score,[2],1.04 (active)
"CN1[C@@H]2CC[C@H]1C[C@@H](OC(=O)c1cc(Cl)cc(Cl)c1)C2 [3-Tropanyl-3,5-dichlorobenzoate]",scaled lipid accumulation score,[2],0.646
"Cc1cc(C)cc(C(=O)OC2C[C@H]3CC[C@@H](C2)N3C)c1 (stereo partly specified) [Tropanyl-3,5-dimethylbenzoate]",scaled lipid accumulation score,[2],0.57
C=C(C)[C@H]1O[C@H]2CC[C@@]3(C)[C@@](O)(CC[C@H]4[C@@H]5OC(C)(C)[C@H]6C[C@@H]7C(=C)Cc8c(Cl)cc9[nH]c(c5c9c8[C@@]76O)[C@@]43C)[C@@]23O[C@H]3[C@H]1O [Penitrem A],scaled lipid accumulation score,library stock concentration: 7.9 mM,≤ -0.021
O=c1[nH]c2ccccc2n1CCCN1CCC(n2c(=O)[nH]c3cc(Cl)ccc32)CC1 [Domperidone],scaled lipid accumulation score,,0.362
same,scaled lipid accumulation score,[3],0.062
same,scaled lipid accumulation score,library stock concentration: 4.7 mM,0.135 and 0.071
O=c1[nH]c2ccccc2n1C1CCN(Cc2ccc(-c3[nH]c4cc5ncnc5cc4nc3-c3ccccc3)cc2)CC1 [Sigma A6730],scaled lipid accumulation score,[4],≤ 0
same,scaled lipid accumulation score,[5],≤ 0
same,scaled lipid accumulation score,[6],0.055
same,scaled lipid accumulation score,[2],0.683
O=c1[nH]c2ccccc2n1C1CCN(CCCC(c2ccc(F)cc2)c2ccc(F)cc2)CC1 [Pimozide] [listing 1 of 3 here],scaled lipid accumulation score,[2],1.15 (active)
O=c1[nH]c2ccccc2n1C1CCN(CCCC(c2ccc(F)cc2)c2ccc(F)cc2)CC1 [Pimozide] [listing 2 of 3 here],scaled lipid accumulation score,[2],1.21 (active)
O=c1[nH]c2ccccc2n1C1CCN(CCCC(c2ccc(F)cc2)c2ccc(F)cc2)CC1 [Pimozide] [listing 3 of 3 here],scaled lipid accumulation score,,0.242
same,scaled lipid accumulation score,[2],0.021
O=C(CCCN1CCC(n2c(=O)[nH]c3ccccc32)CC1)c1ccc(F)cc1 [Benperidol],scaled lipid accumulation score,,0.202
c1cc(N2CCNCC2)c2cc[nH]c2c1 [4-(1-piperazinyl)-1H-Indole (hydrochloride)],scaled lipid accumulation score,[1],≤ 0
CNCCCCCCN(C)N(O)N=O,scaled lipid accumulation score,[1],0.005
OC1CCCCC1N1CCC(c2ccccc2)CC1 (stereo unspecified),scaled lipid accumulation score,[2],≤ 0
OC1CCCCC1N1CCC(c2ccccc2)CC1 (stereo unspecified) [Vesamicol hydrochloride],scaled lipid accumulation score,library stock concentration: 6.8 mM,≤ 0
same,scaled lipid accumulation score,[2],≤ -0.027
NC(=O)C[S@@+]([O-])C(c1ccccc1)c1ccccc1,scaled lipid accumulation score,[2],≤ 0
CCCCC[C@@H](/C=C/C=C\C/C=C\C/C=C\CCCC(=O)O)OO,scaled lipid accumulation score,[7],≤ -0.01
CCCCC/C=C\C/C=C\C/C=C\C/C=C\CCCC(=O)Nc1cccc(O)c1 [N-(3-hydroxyphenyl)-Arachidonoyl amide],scaled lipid accumulation score,[1],0.053
CCN(CC)CCOC(=O)C(O)(c1ccccc1)c1ccccc1,scaled lipid accumulation score,[2],≤ 0
CCCCC/C=C\C/C=C\C/C=C\C/C=C\CCCC(=O)NCCF [Arachidonoyl-2'-Fluoroethylamide],scaled lipid accumulation score,[1],≤ 0
CCCN1CCc2cccc3c2[C@H]1Cc1ccc(O)c(O)c1-3 [R(-)-Propylnorapomorphine hydrochloride],scaled lipid accumulation score,[2],≤ -0.038
"CCCCCCCCCC(=O)OC[C@H](COP(=O)([O-])OCC[N+](C)(C)C)OC(=O)CCCCCCCCC [1,2-Didecanoyl PC]",scaled lipid accumulation score,[1],≤ 0
c1ccc2sc(C3(N4CCCCC4)CCCCC3)cc2c1 [BTCP maleate],scaled lipid accumulation score,[2],0.248
c1ccc2sc(C3(N4CCCCC4)CCCCC3)cc2c1 [BTCP hydrochloride],scaled lipid accumulation score,[2],0.74
S=C=Nc1cccc(C2(N3CCCCC3)CCCCC2)c1 [Metaphit],scaled lipid accumulation score,[2],0.949 (active)
COC(=O)[C@@H](N)CCCNC(=N)N[N+](=O)[O-],scaled lipid accumulation score,library stock concentration: 21.4 mM,≤ -0.012
COC(=O)[C@@H](N)CCCNC(=N)N[N+](=O)[O-] [L-NAME (hydrochloride)],scaled lipid accumulation score,[1],≤ 0
COC(=O)[C@@H](N)CCCNC(=N)N[N+](=O)[O-] [NG-Nitro-L-arginine methyl ester hydrochloride],scaled lipid accumulation score,[2],0.047
COC(=O)[C@@H](N)CCCNC(=N)N[N+](=O)[O-] [L-NAME hydrochloride],scaled lipid accumulation score,[2],≤ 0
"c1cc2ccsc2c(N2CCNCC2)n1 [7-Piperazin-1-yl-thieno[2,3-c] Pyridine (hydrochloride)]",scaled lipid accumulation score,[1],≤ 0
c1cc(N2CCNCC2)c2cnccc2c1 [8-piperazin-1-yl-Isoquinoline (hydrochloride)],scaled lipid accumulation score,[1],0.005
Oc1ccc2c3c1O[C@H]1c4oc5ccccc5c4C[C@@]4(O)[C@@H](C2)N(CC2CC2)CC[C@]314 [Naltriben mesylate],scaled lipid accumulation score,library stock concentration: 4.8 mM,0.403
Oc1ccc2c3c1O[C@H]1[C@@H](O)CC[C@@]4(O)[C@@H](C2)N(CC2CCC2)CC[C@]314 [Nalbuphine hydrochloride],scaled lipid accumulation score,,≤ 0
same,scaled lipid accumulation score,library stock concentration: 5.1 mM,0.02
same,scaled lipid accumulation score,[2],≤ 0
Oc1ccc2c3c1O[C@H]1[C@@H](O)CC[C@@]4(O)[C@@H](C2)N(CC2CCC2)CC[C@]314 [Nalbuphine],scaled lipid accumulation score,[2],0.075
CS(=O)(=O)O.Oc1ccc2c3c1O[C@H]1c4oc5ccccc5c4C[C@@]4(O)C(C2)N(CC2CC2)CCC314 (stereo partly specified) [Naltriben methanesulfonate],scaled lipid accumulation score,[2],1.11 (active)
NC(N)=Nc1ccc2[nH]c3c(c2c1)C[C@@]1(O)[C@H]2Cc4ccc(O)c5c4[C@@]1(CCN2CC1CC1)[C@H]3O5 [GNTI dihydrochloride],scaled lipid accumulation score,[2],≤ -0.006
Oc1ccc2c3c1O[C@H]1c4c(c5ccccc5n4Cc4ccccc4)C[C@@]4(O)C(C2)N(CC2CC2)CC[C@]314 [N-Benzylnaltrindole hydrochloride],scaled lipid accumulation score,[2],0.77
NC(N)=Nc1ccc2[nH]c3c(c2c1)C[C@@]1(O)[C@H]2Cc4ccc(O)c5c4[C@@]1(CCN2CC1CC1)[C@H]3O5 [Guanidinyl-naltrindole di-trifluoroacetate],scaled lipid accumulation score,[2],≤ -0.07
CS(=O)(=O)O.Oc1ccc2c3c1O[C@H]1c4oc5ccccc5c4C[C@@]4(O)C(C2)N(CC2CC2)CC[C@]314 [Naltriben mesylate],scaled lipid accumulation score,[2],1.27 (active)
NNCc1ccccc1 [Benzylhydrazine hydrochloride],scaled lipid accumulation score,[2],0.294
C[C@@H]1NCCc2cc(O)c(O)cc21 [Salsolinol hydrobromide],scaled lipid accumulation score,,≤ 0
C#CC(C)(O)CC (stereo unspecified),scaled lipid accumulation score,[2],≤ 0
Cc1nnc2n1-c1ccc(Cl)cc1C(c1ccccc1)=NC2 [Alprazolam],scaled lipid accumulation score,[2],≤ 0
Cc1ncc2n1-c1ccc(Cl)cc1C(c1ccccc1F)=NC2,scaled lipid accumulation score,[2],≤ 0
CCCCC/C=C\C=C\[C@H](CCCCCCCC(=O)O)OO,scaled lipid accumulation score,[7],≤ -0.021
C=C1[C@@H](O)[C@@H]2O[C@]3(CC[C@H](/C=C/[C@@H](C)[C@@H]4CC(C)=C[C@@]5(O[C@H](C[C@@](C)(O)C(=O)O)CC[C@H]5O)O4)O3)CC[C@H]2O[C@@H]1[C@@H](O)C[C@H](C)[C@H]1O[C@@]2(CCCCO2)CC[C@H]1C [Okadaic acid],scaled lipid accumulation score,library stock concentration: 600 uM,0.393
COC1=CC(=O)O[C@@H](/C=C/c2ccccc2)C1 [Kawain],scaled lipid accumulation score,,0.119
COC1=CC(=O)O[C@@H](/C=C/c2ccccc2)C1 (racemic) [Kavain (+/-)],scaled lipid accumulation score,library stock concentration: 21.7 mM,0.117
